Our source for the Inhibition values is ChEMBL document CHEMBL4513139, “CO-ADD screening of University of Strathclyde (UK) compounds”.

Hit rate of the full screen: of about 21,000 compounds, fewer than 10 showed an effect of 50% or more. These entries were drawn from the full list. Entries with a potency or affinity are not part of this list.

The test system of the test is Acinetobacter baumannii. Particulars: Concentration 32 ug.mL-1; ASSAY_TEST Inhibition of Bacterial Growth; detection method Absorption (OD600); MEDIA CAMHB; plate type 384well; NBS; CORNING #3640; time 18 hr.
As a reminder, the Inhibition is the share of the control response that was lost under treatment. A higher Inhibition goes with a strong effect. In turn, `Cn1cc(NC(=O)c2cc(NC(=O)c3ccc(/C=C/c4cccc(F)c4)cc3)cn2C)cc1C(=O)NCCN1CCOCC1.O=C(O)C(F)(F)F` gave an Inhibition of 5.74%.
